This is part of a sample that, as a whole, favours compounds with a hit. Of some 83,000 tested, about 20% had one in any assay.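 The test compound was applied at a single concentration to cells in 96-well plates for 48 hours, and percent growth was recorded.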 A number with no mark means an inactive call. Active and inactive are the calls of the source.
What follows are compounds tested on MDA-MB-435 melanoma (assay: NCI-60 one-dose screen, 48 h (100 = growth as untreated, 0 = no growth, -100 = all killed)). Conditions: 10 µM unless noted.
Protocol: Growth inhibition of the MDA-MB-435 human Melanoma tumor cell line is measured as a screen for anti-cancer activity. Cells are grown in 96 well plates and exposed to the test compound for 48 hours. Compounds are tested at a single concentration, which is 10^-5 M for most compounds. The reported endpoint is percent growth (GI% or GIPRCNT), where numbers from 0 - 100% represent growth inhibition, and numbers from -100% - 0 represent cell death. For example, a value of 40 represents 60% growth inhibition. A value of 0 means no net growth occurred over the course of the experiment. A value of -40 indicates 40% of cells at the beginning of the experiment died by the end of the experiment. A value of -100 means all cells are dead at the end of the experiment.
NCI-60 Human Tumor Cell Lines Screen was performed using the standard one-dose NCI protocol, which is described in more detail at https://dtp.cancer.gov/discovery_development/nci-60/default.htm.
Compounds with GIPRCNT values below 10 were considered active. Activity score was based on GIPRCNT using the following formula: […]
Score is 0 for GIPRCNT values of 100 or above, 50 for GIPRCNT values of 0, and 100 for GIPRCNT values of -100.
With COc1ccc(C2=CC(c3ccc(OC)cc3Br)N3C=CSC3=N2)cc1 (stereo not given) the growth was 4.2% (active). For COc1ccc([C@@H]2[C@@H](Cl)C(=O)N2c2cc(OC)c(OC)c(OC)c2)cc1C, the growth was -33.7% (active). Work on Cc1ccccc1CNc1ncnc2[nH]ncc12 yielded a growth of 90.3%. Compound O=C(NNC(=S)Nc1ccccc1)c1ccc(Nc2ncnc3c2cnn3-c2cccc(Br)c2)cc1 has a growth of 105%. For Cc1cc(C)c2c(n1)sc1c(Nc3ccc(Cl)cc3Cl)ncnc12, the growth was 36%. CC(=O)N[C@@H](CCC(N)=O)C(=O)O was tested, and the growth was 99.6%. In the case of Nc1c(C(=O)Nc2cccc(Cl)c2)sc2ncc(Br)cc12, the growth was 71.9%. For CCOP(=O)(O)OP(=O)(O)OCC, the growth was 110%. Compound c1ccc2c(c1)cnc1ccccc12 has a growth of 102%. O=Cc1ccc2nc(C(Cl)(Cl)Cl)ccc2c1 gave a growth of 99.6%. In the case of C#CCNC(=S)N/N=C(\C)c1ccccn1, the growth was 33.1%. COc1cc(C2CC(c3ccc(Cl)cc3)=NN2C=O)ccc1OS(=O)(=O)c1ccc(C)cc1 (stereo not given) showed a growth of 90.2%. In the case of COc1cc(C2C=C(C)N=C3SC=NN32)cc(OC)c1OC (stereo not given), the growth was 104%. For CCCCn1cnc(-c2cc(-c3ccccc3)cc(C(F)(F)F)c2)n1, the growth was 105%. CCCOC(=O)C1c2cc3c(cc2CC(C)C1C(=O)OCCC)OCO3 (stereo not given) gave a growth of 104%. CC1CN(CCCOC(=O)Nc2ccc(Cl)cc2)CCN1C(C)(C)C (stereo not given) showed a growth of 102%. With COc1ccc(/C=C/C(=O)c2ccc(NC(=O)CSc3nnc(-c4ccc(Cl)cc4)n3-c3ccccc3)cc2)cc1 the growth was 94.4%. COC(=O)C1(C)COP(=O)(NC23CC4CC(CC(C4)C2)C3)OC1 (stereo not given) showed a growth of 105%. For OC(c1cc2cc(Cl)ccc2c2cc(C(F)(F)F)ccc12)C1CCCCN1 (stereo not given), the growth was -66.1% (active). C/C(CC(=O)NNc1ccc([N+](=O)[O-])cc1)=N\Nc1ccc([N+](=O)[O-])cc1 gave a growth of 35.4%. Compound COc1ccc(NC(=O)C2c3ccccc3C(=O)N(CC(C)C)C2c2cccs2)cc1 (stereo not given) has a growth of 103%. CC(C)NC(=O)OCC#CCOC(=O)NC(C)C was tested, and the growth was 110%. COc1cc(/C=C/C(=O)c2ccc(NC(=O)CSc3nnc(-c4ccc(Cl)cc4)n3-c3ccccc3)cc2)cc(OC)c1OC gave a growth of 64.4%. With COc1ccc(/C(=C\c2cc(OC)c(OC)c(OC)c2)C(=O)N2CCN(c3ccccc3)CC2)cc1O the growth was 98.1%. For CC(=O)OC1Oc2cc(C)c(C)cc2-c2oc(=O)c(-c3cc4ccccc4oc3=O)cc21 (stereo not given), the growth was 112%. COc1cc(C)c2c(=O)c3c(oc2c1)C(=O)c1c(O)c(OC)cc(O)c1C3=O gave a growth of 16.3%. In the case of CCNC(=S)N(Cc1ccccc1)Cc1ccccc1, the growth was 105%. For O=C(O)/C=C(\c1nc2ccc([N+](=O)[O-])cc2[nH]1)c1cc(Cl)ccc1O, the growth was 20.5%. CC(=O)c1ccc(-n2c(-c3cc(-c4ccsc4)n[nH]3)n[nH]c2=S)cc1 showed a growth of 106%. COc1ccc(/C(=C\c2ccc3c(c2)OCO3)C(=O)Nc2nc3ccccc3s2)cc1 showed a growth of 99.1%. In the case of Cc1nc([C@H]2CC[C@H]3[C@@H]4CCC5=CC(=O)CC[C@]5(C)[C@H]4CC[C@]23C)cs1, the growth was 66.8%. Compound O=C(/C=C/c1cn(-c2ccccc2)nc1-c1cccc(Nc2ccnc3cc(Cl)ccc23)c1)c1ccc2c(c1)OCO2 has a growth of 69.6%. With Cc1nc2ccc(Nc3nc(N4CCOCC4)nc(N4CCN(C)CC4)n3)cc2n1Cc1ccccc1 the growth was 91%. COc1ccc(C2C=C(c3ccc(Cl)cc3)N=C3SC=CN32)cc1 (stereo not given) showed a growth of 107%. COc1cccc2nc(Nc3cccc(NC(=O)c4cc(N5CCOCC5)cc(C(F)(F)F)c4)c3)ccc12 showed a growth of 55.3%. With O=C(CCCCCCc1nc2ccc(Br)cc2[nH]1)NO the growth was -10.5% (active). COc1ccc(-c2[nH]nc(N)c2-c2cc(OC)c(OC)c(OC)c2)cc1 was tested, and the growth was -69.2% (active). COc1ccc(/C(=C\c2cc(OC)c(OC)c(OC)c2)C(=O)N2CCNCC2)cc1 showed a growth of 98.2%. In the case of CCOc1cccc(/C=N/NC(=O)c2ccc(Nc3ccnc(C(F)(F)F)c3)cc2)c1O, the growth was 40.2%. For O=c1cc(-c2ccc3c(c2)OCCO3)oc2cc(Cl)ccc12, the growth was 7.43% (active).
